The target in test [1] is Thyrotropin-releasing hormone receptor (Homo sapiens) (UniProt P34981). The test is described as follows: qHTS assay to identify small molecule agonists of the thyrotropin-releasing hormone receptor (TRHR) signaling pathway (AID 1346891; calls by dose curve; further: series mostly up to about 58 µM). The method, boiled down: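 HEK293 cells expressing TRHR plated 18 h at 37 C/5% CO2, calcium dye-loaded 2 h at 37 C, then compound added (agonist mode); kinetic calcium fluorescence read 3 min at 1 s intervals; 15 concentrations in triplicate.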
Thyrotropin-releasing hormone receptor (Homo sapiens), sequence (P34981 whole entry, looked up): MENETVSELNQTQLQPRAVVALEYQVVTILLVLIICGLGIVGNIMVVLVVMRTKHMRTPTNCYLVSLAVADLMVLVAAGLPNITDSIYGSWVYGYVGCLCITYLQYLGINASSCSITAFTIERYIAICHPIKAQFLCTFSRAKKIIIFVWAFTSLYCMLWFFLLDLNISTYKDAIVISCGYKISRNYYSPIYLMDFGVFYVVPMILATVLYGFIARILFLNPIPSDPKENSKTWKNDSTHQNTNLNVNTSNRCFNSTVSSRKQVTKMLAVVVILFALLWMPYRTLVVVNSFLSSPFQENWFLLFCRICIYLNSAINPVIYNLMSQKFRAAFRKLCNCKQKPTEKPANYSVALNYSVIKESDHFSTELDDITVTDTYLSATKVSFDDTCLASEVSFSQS
For orientation: In qHTS, concentration-response curves come from the screen itself.

The nature of test [2]: Human pregnane X receptor (PXR) small molecule agonists, qHTS cell viability counter screen (AID 1346977). Further: nearly all actives have a fitted effect of over 50% in size. Further: potency means the concentration at half of the fitted maximal effect. The method, boiled down: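 PXR-Luc HepG2 cells (2,000/well, 5% charcoal-stripped FBS) preincubated 5 hr, then exposed to compounds 24 hr at 37 C. Viability read in the same wells by CellTiter-Fluor fluorescence, reagent added at 23 hr, 1 hr incubation.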
Test [3] in a line: Caspase-3/7 induction in HepG2 cells by small molecules, qHTS assay (AID 1346978). Further: nearly all actives have a fitted effect of over 15% in size. The method, boiled down: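 Wild-type HepG2 cells (2,000/well) were settled 5 h at 37 C, 5% CO2, then exposed to compounds in DMSO for 17 h. Caspase-3/7 activity was read by luminescence 30 min after adding Caspase-Glo 3/7 reagent at room temperature.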
A short description of test [4]: Caspase-3/7 induction in CHO-K1 cells by small molecules, qHTS cell viability counter screen (AID 1346979). Further: nearly all actives have a fitted effect of over 35% in size. Further: potency means the concentration at half of the fitted maximal effect. The essentials:
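Wild-type CHO-K1 cells (1,500/well) treated with compound after 5 h plating; after 16 h at 37C, viability read as CellTiter-Fluor fluorescence following 1 h reagent incubation, in the same wells as the caspase read.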

A short description of test [5]: Caspase-3/7 induction in CHO-K1 cells by small molecules, qHTS assay (AID 1346980). Further: nearly all actives have a fitted effect of over 15% in size. The essentials: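 Wild-type cells were seeded at 1,500 per well and settled 5 hr at 37 C, 5% CO2, then exposed to DMSO-dissolved compounds for 17 hr. Caspase-Glo 3/7 reagent was added, and luminescence was read after 30min at room temperature.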
Test [6] can be described thus: Caspase-3/7 induction in HepG2 cells by small molecules, qHTS cell viability counter screen (AID 1346981). Further: nearly all actives have a fitted effect of over 30% in size. Further: potency means the concentration at half of the fitted maximal effect. The method, boiled down: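 CellTiter-Fluor fluorescence measured viability in the same wells used for Caspase-Glo 3/7. HepG2 (wild type) at 2,000 cells/well were pre-incubated 5 hr, dosed, and given reagent at 16 hr, with 1 hr further at 37C.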
Test [7] addresses Nuclear receptor subfamily 1 group I member 2 (Homo sapiens) (UniProt O75469). The test is described as follows: Human pregnane X receptor (PXR) small molecule agonists, qHTS assay (AID 1346982). Further: nearly all actives have a fitted effect of over 35% in size. Further: potency means the concentration at half of the fitted maximal effect. The method, boiled down:
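Agonist mode: luminescence from ONE-Glo after 24 h compound exposure at 37C in HepG2 cells carrying hPXR-responsive CYP3A4 luciferase, plated in charcoal-stripped serum medium 5 h beforehand.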

In test [8] the target is Voltage-gated inwardly rectifying potassium channel KCNH2 (Homo sapiens) (UniProt Q12809). The test is described as follows: Human Ether-a-go-go-Related Gene (hERG) channel small molecule antagonists: fluorescence cell-based qHTS assay (AID 1671200).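 Further: hERG-expressing U2OS cells given a thallium stimulus after FluxOR II dye loading; series mostly up to about 77 µM; nearly all actives have a fitted effect of over 50% in size.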 The method, boiled down: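 hERG-U2OS cells plated overnight at 37 C, loaded with FluxOR II dye 1 h at RT in dark; after 10 min, thallium stimulus added. Fluorescence (480/540 nm) read kinetically for 2 min at 1 s intervals.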
Voltage-gated inwardly rectifying potassium channel KCNH2 (Homo sapiens), sequence (Q12809 whole entry, looked up): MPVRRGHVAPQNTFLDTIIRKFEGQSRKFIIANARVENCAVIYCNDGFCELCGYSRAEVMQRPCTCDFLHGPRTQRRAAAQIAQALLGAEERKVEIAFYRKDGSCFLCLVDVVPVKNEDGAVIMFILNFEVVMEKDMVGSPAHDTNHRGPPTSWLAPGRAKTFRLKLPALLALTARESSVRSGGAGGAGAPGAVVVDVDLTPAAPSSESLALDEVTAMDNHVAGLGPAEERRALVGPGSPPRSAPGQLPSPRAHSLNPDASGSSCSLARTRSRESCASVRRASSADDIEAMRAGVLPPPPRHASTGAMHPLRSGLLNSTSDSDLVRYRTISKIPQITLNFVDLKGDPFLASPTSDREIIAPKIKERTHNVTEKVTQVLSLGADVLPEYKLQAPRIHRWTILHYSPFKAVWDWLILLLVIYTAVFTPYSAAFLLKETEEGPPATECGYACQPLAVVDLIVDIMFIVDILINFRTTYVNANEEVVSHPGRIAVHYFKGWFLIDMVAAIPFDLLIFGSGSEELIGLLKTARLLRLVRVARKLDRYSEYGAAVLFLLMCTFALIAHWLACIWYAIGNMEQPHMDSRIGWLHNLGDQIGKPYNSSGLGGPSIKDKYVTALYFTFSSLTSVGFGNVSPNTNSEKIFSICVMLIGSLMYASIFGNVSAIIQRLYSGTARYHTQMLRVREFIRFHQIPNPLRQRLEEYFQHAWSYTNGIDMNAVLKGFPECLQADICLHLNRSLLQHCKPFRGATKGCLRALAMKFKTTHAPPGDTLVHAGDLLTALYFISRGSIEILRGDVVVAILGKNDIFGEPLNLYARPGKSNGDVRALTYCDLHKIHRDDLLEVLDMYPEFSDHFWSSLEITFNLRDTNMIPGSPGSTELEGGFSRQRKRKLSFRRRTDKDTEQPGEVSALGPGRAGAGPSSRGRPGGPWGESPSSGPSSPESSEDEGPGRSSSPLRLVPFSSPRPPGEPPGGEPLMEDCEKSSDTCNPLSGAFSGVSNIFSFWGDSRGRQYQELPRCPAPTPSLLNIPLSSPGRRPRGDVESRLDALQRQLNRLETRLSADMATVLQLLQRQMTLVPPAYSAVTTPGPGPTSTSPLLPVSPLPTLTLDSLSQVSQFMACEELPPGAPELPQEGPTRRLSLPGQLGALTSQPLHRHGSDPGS

Test [9] deals with Cytochrome P450 2D6 (Homo sapiens) (UniProt P10635). Kind of test: Cytochrome P450 Family 2 Subfamily D Member 6 (CYP2D6) small molecule antagonists: luciferase reporter qHTS assay (AID 1671196). Further: nearly all actives have a fitted effect of over 50% in size. Further: potency means the concentration at half of the fitted maximal effect. On activity change, negative = inhibition: series mostly up to about 120 µM. The essentials:
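CYP2D6 activity was followed as luminescence from its luciferin product after a 1 h NADPH-driven reaction at room temperature. Enzyme-substrate mix and compound were pre-incubated for 10 min, and the signal was read 20 min after adding detection reagent.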
In general terms: In a reporter assay the amount or activity of a reporter protein is the signal.

The target of test [10] is Cytochrome P450 2C19 (Homo sapiens) (UniProt P33261). The test is described as follows: Cytochrome P450 Family 2 Subfamily C Member 19 (CYP2C19) small molecule antagonists: luciferase reporter qHTS assay (AID 1671197). Further: nearly all actives have a fitted effect of over 65% in size. Further: potency means the concentration at half of the fitted maximal effect. On activity change, negative = inhibition: series mostly up to about 120 µM. The method, boiled down: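 Light output is proportional to CYP2C19 activity: proluciferin substrate is converted to luciferin, then detected by a luciferin detection reagent that also stops the 1 h, 37C NADPH-driven reaction. Ketoconazole serves as positive control.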
Cytochrome P450 2C19 (Homo sapiens), sequence (P33261 whole entry, looked up): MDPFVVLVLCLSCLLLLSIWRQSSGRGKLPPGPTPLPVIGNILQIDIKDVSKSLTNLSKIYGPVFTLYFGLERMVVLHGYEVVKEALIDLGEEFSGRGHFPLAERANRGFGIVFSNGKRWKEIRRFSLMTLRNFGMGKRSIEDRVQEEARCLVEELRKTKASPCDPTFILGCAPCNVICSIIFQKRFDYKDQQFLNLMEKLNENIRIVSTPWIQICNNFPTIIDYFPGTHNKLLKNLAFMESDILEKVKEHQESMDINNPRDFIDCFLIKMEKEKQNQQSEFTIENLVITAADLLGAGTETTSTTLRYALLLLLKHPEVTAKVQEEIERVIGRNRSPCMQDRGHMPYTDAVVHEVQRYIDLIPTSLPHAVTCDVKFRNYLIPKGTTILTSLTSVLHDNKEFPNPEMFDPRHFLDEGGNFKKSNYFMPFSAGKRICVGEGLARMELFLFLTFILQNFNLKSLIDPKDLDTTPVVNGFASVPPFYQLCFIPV

Test [11] concerns the target Cytochrome P450 2C9 (Homo sapiens) (UniProt P11712). The test is described as follows: Cytochrome P450 Family 2 Subfamily C Member 9 (CYP2C9) small molecule antagonists: luciferase reporter qHTS assay (AID 1671198). Further: series mostly up to about 120 µM; nearly all actives have a fitted effect of over 50% in size. The method, boiled down: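 CYP2C9 activity was measured with a P450-Glo proluciferin substrate. Enzyme–substrate mix was held with compound for 10 min at room temperature, then NADPH regeneration solution was added for 1 h at 37C. Luciferin product was read as luminescence.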

Test [12] concerns the target Cytochrome P450 1A2 (Homo sapiens) (UniProt P05177). Kind of test: Cytochrome P450 Family 1 Subfamily A Member 2 (CYP1A2) small molecule antagonists: luciferase reporter qHTS assay (AID 1671199). Further: nearly all actives have a fitted effect of over 50% in size. Further: potency means the concentration at half of the fitted maximal effect. On activity change, negative = inhibition: series mostly up to about 120 µM. The method, boiled down: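 Luminescence from luciferin formed by CYP1A2 from a proluciferin substrate, read 20 min after detection reagent. Compound was pre-incubated 10 min with enzyme-substrate, and reaction started with NADPH regeneration solution for 1 h at room temperature; furafylline control.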

Test [13] has as its target Cytochrome P450 3A4 (Homo sapiens) (UniProt P08684). Kind of test: Cytochrome P450 Family 3 Subfamily A Member 4 (CYP3A4) small molecule antagonists: luciferase reporter qHTS assay (AID 1671201). The method, boiled down: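 P450-Glo CYP3A4 luminescent assay: compounds preincubated 10 min at room temperature with enzyme and proluciferin substrate, NADPH regeneration added, 1 h room-temperature reaction, stopped with luciferin detection reagent; luminescence read after 20 min. Ketoconazole positive control.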

Test [14] concerns the target Nuclear receptor subfamily 1 group I member 2 (Rattus norvegicus) (UniProt Q9R1A7). The test is described as follows: Rat pregnane X receptor (rPXR) activation by small molecules, qHTS assay (AID 1346983). Further: nearly all actives have a fitted effect of over 20% in size. As to conditions: rPXR luciferase reporter cells, One-Glo luminescence, 24 h; stronger effect = higher value. The essentials: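 Cell-based rPXR luciferase reporter assay, 2,000 cells per well, rested 5hr at 37 C before compound addition in DMSO, then 24 hr at 37 C. One-Glo reagent was added and luminescence read after 30 min at room temperature.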

The target of test [15] is Nuclear receptor subfamily 1 group I member 2 (Homo sapiens) (UniProt O75469). Kind of test: CYP3A4 induction through human pregnane X receptor (PXR) by small molecules, qHTS assay (AID 1346984). Further: nearly all actives have a fitted effect of over 40% in size. The essentials: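 Read-out is luminescence after One-Glo addition, following a 3 hr, 37C incubation with Luciferin-IPA CYP3A4 substrate (3uM final). Before that, compounds were on DPX-2 cells (HepG2 co-transfected with PXR element plus CYP3A4-promoter luciferase) for 24 hr at 37C.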
Nuclear receptor subfamily 1 group I member 2 (Homo sapiens), sequence (O75469 whole entry, looked up): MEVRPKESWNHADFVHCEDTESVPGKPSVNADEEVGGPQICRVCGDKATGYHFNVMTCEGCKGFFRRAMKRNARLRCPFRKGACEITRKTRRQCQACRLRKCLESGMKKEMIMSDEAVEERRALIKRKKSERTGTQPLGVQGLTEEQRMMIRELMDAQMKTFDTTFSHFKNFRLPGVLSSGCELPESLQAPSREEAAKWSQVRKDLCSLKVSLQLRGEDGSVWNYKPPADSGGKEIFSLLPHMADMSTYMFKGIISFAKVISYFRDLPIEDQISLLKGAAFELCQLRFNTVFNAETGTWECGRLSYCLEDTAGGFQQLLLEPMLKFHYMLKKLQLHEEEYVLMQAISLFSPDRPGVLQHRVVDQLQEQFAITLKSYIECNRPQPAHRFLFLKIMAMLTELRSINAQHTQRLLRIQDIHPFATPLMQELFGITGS

Test [16] shares this target. The test is described as follows: Human pregnane X receptor (PXR) activation by small molecules, qHTS assay (AID 1346985). Further: nearly all actives have a fitted effect of over 40% in size. The method, boiled down:
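DPX-2 cells (HepG2 co-transfected with a PXR response element and a CYP3A4-promoter luciferase construct) were seeded at 2,000 per well, rested 5 hr at 37C, then exposed to DMSO-dissolved compounds for 24 hr. Activation was read as luciferase luminescence.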

Molecules are shown by their SMILES. Several values for one entry are separate records, joined by “and”; a condition that tells them apart may be missing. Equal values may be shown once. Results filed as inconclusive are left out. Some structures have more than one record in an assay (separate samples or runs), and their calls can disagree. Activity calls are given as the source filed them. Unless noted, the call rests on the fitted dose curve; in most records, active means well fitted curve in the direction sought with a large enough effect in the repeat runs; inconclusive means weak or mixed curves; inactive means no such curve, though single readings can be large; an effect the other way counts as inactive or inconclusive.
On the % scale 0 is the no-effect control and ±100 the full control effect.

Cytochrome P450 3A4 (Homo sapiens), sequence (P08684 whole entry, looked up): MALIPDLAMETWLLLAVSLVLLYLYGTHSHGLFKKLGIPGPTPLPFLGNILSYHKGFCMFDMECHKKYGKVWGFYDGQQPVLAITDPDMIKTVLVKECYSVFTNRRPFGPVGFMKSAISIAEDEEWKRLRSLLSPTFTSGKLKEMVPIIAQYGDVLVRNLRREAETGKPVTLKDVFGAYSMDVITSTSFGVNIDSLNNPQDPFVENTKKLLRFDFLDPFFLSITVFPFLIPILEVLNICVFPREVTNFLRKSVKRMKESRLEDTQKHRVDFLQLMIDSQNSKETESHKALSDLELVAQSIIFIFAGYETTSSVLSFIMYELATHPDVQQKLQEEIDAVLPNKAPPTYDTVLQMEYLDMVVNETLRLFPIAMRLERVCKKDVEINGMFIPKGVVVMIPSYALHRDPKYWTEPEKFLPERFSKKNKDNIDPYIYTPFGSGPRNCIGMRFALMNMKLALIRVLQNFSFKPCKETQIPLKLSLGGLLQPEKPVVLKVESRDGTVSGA
Cytochrome P450 2C9 (Homo sapiens), sequence (P11712 whole entry, looked up): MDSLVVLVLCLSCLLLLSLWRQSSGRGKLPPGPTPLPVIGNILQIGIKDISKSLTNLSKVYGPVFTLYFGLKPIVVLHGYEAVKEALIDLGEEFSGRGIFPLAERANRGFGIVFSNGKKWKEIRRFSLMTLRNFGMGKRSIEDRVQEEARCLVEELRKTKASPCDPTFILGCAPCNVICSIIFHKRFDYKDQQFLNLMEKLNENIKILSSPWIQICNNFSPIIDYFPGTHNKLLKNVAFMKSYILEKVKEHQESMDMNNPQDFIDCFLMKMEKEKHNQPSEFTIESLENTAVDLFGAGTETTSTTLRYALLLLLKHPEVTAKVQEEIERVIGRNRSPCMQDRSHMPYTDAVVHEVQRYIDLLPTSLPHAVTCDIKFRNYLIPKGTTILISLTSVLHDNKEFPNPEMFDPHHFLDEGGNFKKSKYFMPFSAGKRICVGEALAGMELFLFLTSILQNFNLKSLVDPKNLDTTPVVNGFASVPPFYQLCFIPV
Cytochrome P450 2D6 (Homo sapiens), sequence (P10635 whole entry, looked up): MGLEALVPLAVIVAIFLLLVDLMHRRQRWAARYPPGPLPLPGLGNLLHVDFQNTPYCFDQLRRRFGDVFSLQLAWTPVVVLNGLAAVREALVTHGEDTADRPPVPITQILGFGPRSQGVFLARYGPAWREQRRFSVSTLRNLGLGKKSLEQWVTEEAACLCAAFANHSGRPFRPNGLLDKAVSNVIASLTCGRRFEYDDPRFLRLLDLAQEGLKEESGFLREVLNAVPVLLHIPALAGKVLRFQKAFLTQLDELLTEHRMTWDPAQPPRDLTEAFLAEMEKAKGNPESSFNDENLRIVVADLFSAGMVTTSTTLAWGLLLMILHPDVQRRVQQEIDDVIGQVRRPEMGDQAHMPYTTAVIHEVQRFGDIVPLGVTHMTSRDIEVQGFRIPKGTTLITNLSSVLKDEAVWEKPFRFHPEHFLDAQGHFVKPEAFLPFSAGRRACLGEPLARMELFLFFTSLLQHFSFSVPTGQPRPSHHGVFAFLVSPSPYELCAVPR
Cytochrome P450 1A2 (Homo sapiens), sequence (P05177 whole entry, looked up): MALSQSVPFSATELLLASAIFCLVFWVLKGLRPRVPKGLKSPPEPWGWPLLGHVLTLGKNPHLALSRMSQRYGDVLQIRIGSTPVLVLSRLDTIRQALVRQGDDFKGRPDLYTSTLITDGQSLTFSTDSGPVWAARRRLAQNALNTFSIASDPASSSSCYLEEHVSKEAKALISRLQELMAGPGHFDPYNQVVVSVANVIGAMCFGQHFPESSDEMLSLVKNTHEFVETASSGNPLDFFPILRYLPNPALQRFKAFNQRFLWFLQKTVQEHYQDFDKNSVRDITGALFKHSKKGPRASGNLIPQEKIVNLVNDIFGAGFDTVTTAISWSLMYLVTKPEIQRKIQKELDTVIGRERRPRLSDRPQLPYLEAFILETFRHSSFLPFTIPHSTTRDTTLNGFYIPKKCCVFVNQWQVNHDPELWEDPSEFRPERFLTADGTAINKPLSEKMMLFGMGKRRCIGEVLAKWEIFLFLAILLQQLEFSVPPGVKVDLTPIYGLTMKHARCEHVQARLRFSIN
Nuclear receptor subfamily 1 group I member 2 (Rattus norvegicus), sequence (Q9R1A7 whole entry, looked up): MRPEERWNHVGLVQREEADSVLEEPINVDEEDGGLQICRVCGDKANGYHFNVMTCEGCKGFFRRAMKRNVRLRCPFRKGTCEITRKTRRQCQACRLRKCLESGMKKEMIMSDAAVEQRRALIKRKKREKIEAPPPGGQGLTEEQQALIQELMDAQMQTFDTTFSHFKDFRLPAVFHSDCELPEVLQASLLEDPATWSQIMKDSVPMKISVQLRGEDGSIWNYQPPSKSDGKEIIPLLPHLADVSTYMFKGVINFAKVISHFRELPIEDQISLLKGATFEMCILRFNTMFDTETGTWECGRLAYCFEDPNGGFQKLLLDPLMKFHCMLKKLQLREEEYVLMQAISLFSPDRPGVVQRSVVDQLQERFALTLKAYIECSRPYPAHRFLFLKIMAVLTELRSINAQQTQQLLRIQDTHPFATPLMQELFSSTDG

As for `CCCCOC(=O)c1ccc(N)cc1`, the call in test [1] and in test [5] was inactive. Moreover, the Potency result in test [2], in test [3], in [4], in test [6] and in [8] was “inactive” each time. Moreover, in test [7], the Potency is 53.8 µM (active) and 23.7 µM (active).
Regarding `NCCCCCCN`, the outcome in test [1] and in test [5] was inactive. The Potency entry in test [2], in test [3], in test [6], in test [10], in test [11] and in test [12] was “inactive” each time. In addition, the Potency entry in test [8] and in [13] was “inactive” each time. Moreover, the Potency in [4] is 2.75 µM (active) and 19.3 µM (active); in [9], 32 µM (active) and 35.6 µM (active).
Regarding `CC(=O)c1ccc(O)cc1`, the call in test [1] and in test [5] was inactive. Further, the Potency result in test [2], in [3], in [4], in [6], in [9] and in [10] was “inactive” each time. Also, the Potency result in [11], in test [12], in test [8] and in [13] was “inactive” throughout.
In the case of `CCCCCC(=O)O`, the compound was called inactive in test [1] and in [5]. Besides, the Potency entry in test [2], in test [3], in test [4], in [6], in test [9] and in [11] was “inactive” throughout. The Potency entry in test [12], in test [8] and in test [13] was “inactive” throughout. Moreover, the Potency in test [10] is 71.1 µM (active) and inactive.
Regarding `OC1C(O)C(O)C(O)C(O)C1O` (centres undefined), the call in test [1], in test [5] and in [16] was inactive. Further, the Potency result in test [2], in test [3], in [4], in [6], in [15] and in test [9] was “inactive” each time. Further, the Potency result in test [10], in test [11], in test [12], in [8] and in test [13] was “inactive” each time. In addition, the max activation in [14] was -0.165% (inactive).
With `CCc1ccccc1CC`, the compound was classed as inactive in test [1] and in test [5]. For the same compound, the Potency result in test [2], in test [3], in test [4], in [6], in [9] and in [11] was “inactive” each time. Further, the Potency result in [8] and in test [13] was “inactive” in each case. Besides, the activity change, negative = inhibition in test [10] was 2.36% [at 23.6 µM] (inactive); in [12], -28.6% [at 23.6 µM] (inactive).
On to `CC(=O)CC(C)(C)O`, for which the call in test [1] and in test [5] was inactive. For the same compound, the Potency entry in test [2], in [3], in test [4], in test [6], in [9] and in test [11] was “inactive” each time. Also, the Potency result in test [12], in test [8] and in test [13] was “inactive” in each case. Besides, the Potency in test [10] is 40.6 µM (active) and inactive.
As for `CCCCCCCCCCN`, the call in [1] and in [5] was inactive. Further, the Potency entry in [2], in test [3], in test [4], in test [6], in test [7] and in test [8] was “inactive” each time. The Potency entry in test [13] was “inactive”. For the same compound, the Potency is 35.8 µM (active) and 12.6 µM (active) in [9]; 7.14 µM (active) and 5.64 µM (active) in test [10]; 31.9 µM (active) and 31.7 µM (active) in test [12].
Regarding `O=S(=O)(O)c1ccc(N=Nc2c(O)ccc3cc(S(=O)(=O)O)ccc23)cc1`, the outcome in test [1] and in [5] was inactive. In addition, the Potency is 39.8 µM (active) and 30.6 µM (active) in test [2]; 54.7 µM (active) and 27.3 µM (active) in test [4]; 54.7 µM (active) and 30.6 µM (active) in test [6]; 31.8 µM (active) in [9]; 71.3 µM (active) in test [10]; 40.1 µM (active) in test [12]. For the same compound, the Potency result in test [3], in test [7], in [8] and in test [13] was “inactive” in each case.
Regarding `C=CC[N+](C)(C)CC=C`, the result in test [1] and in [5] was inactive. For the same compound, the Potency entry in test [2], in test [3], in test [4], in [6], in test [9] and in [11] was “inactive” in each case. The Potency result in [12], in test [8] and in [13] was “inactive” each time. The Potency in [10] is 56.8 µM (active) and inactive.

The values above are taken from PubChem BioAssay (Tox21).
